Results taken from the supplement of paper PMC3334620.
Whole data set: some 33,000 sequences, median “E-score (-0.5 to 0.5)” near -0.041, cut for the highest 2% near 0.37. The full list was thinned out, with the highest values kept by preference.

Target: T1, Ecm22 (UniProt Q05958)
T1 sequence: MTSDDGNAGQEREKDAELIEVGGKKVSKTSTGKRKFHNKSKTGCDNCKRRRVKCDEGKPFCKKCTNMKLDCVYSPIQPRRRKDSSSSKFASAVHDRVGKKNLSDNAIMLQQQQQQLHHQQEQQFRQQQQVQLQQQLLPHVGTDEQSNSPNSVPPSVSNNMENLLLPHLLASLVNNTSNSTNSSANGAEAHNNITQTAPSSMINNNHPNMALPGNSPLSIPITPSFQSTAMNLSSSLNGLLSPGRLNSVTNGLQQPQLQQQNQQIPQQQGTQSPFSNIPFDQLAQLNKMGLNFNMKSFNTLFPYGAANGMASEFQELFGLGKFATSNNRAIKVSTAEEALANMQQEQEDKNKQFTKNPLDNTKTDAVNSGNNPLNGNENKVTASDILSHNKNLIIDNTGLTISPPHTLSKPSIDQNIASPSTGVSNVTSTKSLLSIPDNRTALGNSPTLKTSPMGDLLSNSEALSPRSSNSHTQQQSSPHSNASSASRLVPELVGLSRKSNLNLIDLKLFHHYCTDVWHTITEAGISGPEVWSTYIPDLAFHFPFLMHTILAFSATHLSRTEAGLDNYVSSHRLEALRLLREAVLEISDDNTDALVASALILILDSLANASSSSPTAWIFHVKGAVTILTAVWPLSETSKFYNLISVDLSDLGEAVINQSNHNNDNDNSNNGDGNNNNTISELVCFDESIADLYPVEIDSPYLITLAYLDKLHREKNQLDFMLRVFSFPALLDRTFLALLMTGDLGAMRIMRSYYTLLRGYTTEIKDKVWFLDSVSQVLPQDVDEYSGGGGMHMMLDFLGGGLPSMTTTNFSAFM
Test: PBM E-score (8-mer binding enrichment) (E-score (-0.5 to 0.5)); higher = stronger / more preferred TF binding
Details: protein concentration: 200 nM; construct: GST-full length
Method in brief: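 E-scores (a modified Wilcoxon-Mann-Whitney statistic) were assigned by the Universal PBM Analysis Suite to every ungapped eight-base word pooled with its reverse complement. The input came from universal all-10-mer Agilent arrays made double-stranded by primer extension and probed with GST-tagged yeast transcription factors at about 100-200 nM. Fluorescent anti-GST detected bound protein, and masliner normalised the scans.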

Row | Sequence | PBM E-score
1 | ATCGAGAG | 0.0766
2 | ATGGACTG | -0.151
3 | CGTAAAGA | 0.389
4 | GACGACGA | 0.0563
5 | CACGACTG | 0.0526
6 | AGTCCGGC | -0.138
7 | AAGCTGCA | -0.0356
8 | ATCGTTCA | 0.402
9 | CCGCGACG | 0.0789
10 | CGTACCAG | 0.397
11 | AGTACGGA | 0.288
12 | AGTATATG | -0.0215
13 | CCGACGCG | 0.218
14 | GGACCTCA | -0.206
15 | CGTTACGC | 0.256
16 | CATTACCG | -0.025
17 | AAACGGTT | 0.262
18 | ACGACGAC | 0.364
19 | AGAGGCGA | -0.00468
20 | CAAGCGGG | -0.0323
21 | GGCGGCAC | 0.0476
22 | ATGAGAGA | -0.0934
23 | TAATCGCA | 0.215
24 | ATTACTTC | -0.0783
25 | AGTATACA | 0.0981

Row | Sequence | PBM E-score
26 | GCAGGTCC | 0.0428
27 | CTACGGGA | 0.146
28 | CACGACGA | 0.108
29 | AACTTAGA | -0.0444
30 | TGAACGCA | 0.0733
31 | AAGGACGT | 0.0897
32 | GAACGACA | 0.456
33 | AGAACCCG | -0.0503
34 | AGGCTTTA | -0.133
35 | CTATACGC | 0.403
36 | GGCTCGAA | 0.0317
37 | CTTCGTTC | 0.47
38 | CCGTACAG | 0.388
39 | CTTGTGAA | -0.226
40 | GCGCGACC | 0.173
41 | AGGCTGGG | -0.263
42 | CAGGTACA | -0.23
43 | AGTACCTA | -0.104
44 | GACGATAC | 0.127
45 | CCGCGCGG | 0.263
46 | ACGAACAT | 0.386
47 | ACTACTAG | -0.0821
48 | ACTCGGCT | 0.112
49 | TGGTACCA | -0.0735
50 | ACCGAATA | 0.18

Row | Sequence | PBM E-score
51 | GGTATATA | 0.168
52 | GCTCGTTA | 0.373
53 | ATATTTAA | 0.0866
54 | CGCTCGTC | 0.168
55 | AACTCGTG | 0.228
56 | GCCCGTGA | -0.115
57 | CTCGCATA | 0.376
58 | AGCCGTAG | 0.0779
59 | GTACGCGA | 0.327
60 | CCGTACCA | 0.423
61 | AACGAGTA | 0.433
62 | ACAGTAAC | 0.00997
63 | GCCGTATA | 0.463
64 | CAGCGTCG | 0.0918
65 | CTGAAGTA | -0.134
66 | GTCGTAAC | 0.397
67 | AAGTTTGT | -0.176
68 | AACGACTT | 0.336
69 | GGGTCGAA | -0.0301
70 | AGCGTACC | 0.251
71 | GAATACGA | 0.432
72 | CGTTTACC | 0.435
73 | CCGTCGTC | 0.0655
74 | ATACGTAC | 0.342
75 | ACCGAAGG | 0.107

Row | Sequence | PBM E-score
76 | AGTTCGTA | 0.449
77 | CCTTAGCA | -0.287
78 | CGCTACGC | 0.138
79 | AGGAGTAT | -0.109
80 | CGTATATA | 0.444
81 | AGAAGGCA | -0.166
82 | GCCTCGTA | 0.481
83 | CATCAGCC | -0.121
84 | ACGTATCA | 0.281
85 | AGCCGGAA | -0.0725
86 | AGAGTACG | 0.257
87 | ATGGAACA | -0.322
88 | ATTACGAA | 0.349
89 | ATTCTACA | 0.0155
90 | AGGATGAG | -0.0765
91 | GACACCCA | -0.171
92 | AGTGTTGA | -0.109
93 | AGGCTCCA | -0.369
94 | CAAGATCG | 0.122
95 | AGACTCAC | -0.22
96 | AACAGTTA | -0.1
97 | CGTACTAA | 0.341
98 | AAGTATCA | -0.115
99 | ACTTTCCA | -0.205
100 | ATGGTTCA | 0.0295

Row | Sequence | PBM E-score
101 | AGTTTACA | -0.0418
102 | CTCCCTCA | -0.162
103 | ACGCATCA | 0.0479
104 | TCGTTTCA | 0.396
105 | AGTCGTCG | 0.01
106 | AACAACTT | -0.092
107 | GGCGTACA | 0.16
108 | AGTCGTCC | -0.0209
109 | TCGTACAA | 0.49
110 | AAGTAGCA | -0.137
111 | CACGACTA | -0.0786
112 | GCGTTGAA | 0.218
113 | CACACATC | -0.226
114 | ACCTGGCT | -0.059
115 | AGTTAAGC | 0.0271
116 | ACGAAATA | 0.381
117 | ATCTCGTG | 0.193
118 | CGCACCAC | 0.0793
119 | CGCCTTTC | 0.0685
120 | GCATACGC | 0.199
121 | GCGAGCAA | 0.198
122 | CGCAAGCC | 0.0725
123 | CATCGTTA | 0.259
124 | CTGCGTTC | 0.213
125 | AGGGTACC | -0.323

Row | Sequence | PBM E-score
126 | ACACTGCG | 0.0708
127 | AGTCGTTG | 0.184
128 | ACCGTTTG | 0.287
129 | AGAGAAGC | -0.0688
130 | GAAAACGA | 0.306
131 | ACGGAGGA | 0.151
132 | ACTGTGAG | -0.105
133 | CGTACCAC | 0.446
134 | GCTTACAA | -0.144
135 | CTGCACAA | -0.214
136 | GCAGGGCA | -0.18
137 | CCGTACGC | 0.324
138 | AAGCATTC | -0.157
139 | TAGGACGA | -0.216
140 | AGTACGAT | 0.407
141 | ACTCGTAT | 0.479
142 | AGTAAATA | 0.00942
143 | CGTAAAAC | 0.367
144 | TACGAGCA | 0.467
145 | CACGAACG | 0.312
146 | ATCTCGGC | 0.0673
147 | CCTCGGGC | 0.0916
148 | TTCGTAAA | 0.456
149 | CATCGTCA | -0.0402
150 | ATGAGAAT | -0.0978

Row | Sequence | PBM E-score
151 | CCTTCCTC | -0.0948
152 | CTGCACTC | -0.104
153 | GGCGTAAC | -0.0339
154 | ACACGACC | 0.186
155 | CGCGTAAG | 0.165
156 | CACGTATC | 0.132
157 | AAGTCGTC | 0.139
158 | AAACTGTT | -0.124
159 | TCGAACGA | 0.373
160 | AAGTACCG | 0.152
161 | CGTACCGA | 0.447
162 | CGCAACGC | 0.0974
163 | CAGGCGCA | -0.24
164 | CCTTGGCG | -0.159
165 | ACTGGTAA | 0.0597
166 | TGGCGTAA | 0.0429
167 | TGTATACA | 0.0967
168 | CGTTTATA | 0.426
169 | CCTACGGA | -0.34
170 | GGCTGAAC | -0.0835
171 | AAAAACTG | -0.116
172 | ATAAACTG | 0.0158
173 | CTTTTATC | -0.0345
174 | AGCGTTCC | 0.2
175 | AAGTTTTC | 0.0919

Row | Sequence | PBM E-score
176 | AAAGTGTT | -0.0118
177 | CTTCCGTA | 0.319
178 | GTATCGGA | 0.199
179 | CATACGAG | 0.481
180 | CGTATACG | 0.489
181 | GCTGCTAC | 0.124
182 | AAGAGGGC | -0.297
183 | ATTACGAC | 0.367
184 | ACGAGCAT | 0.365
185 | CGTTCAAG | 0.335
186 | CTTTACCA | -0.226
187 | GTCGTTCA | 0.448
188 | CCGTATAC | 0.456
189 | CGGTACGC | 0.315
190 | CGCGAGAG | 0.233
191 | GACGAAAC | 0.287
192 | ATCCGTTA | 0.177
193 | AACGATAG | 0.345
194 | ACTCATGC | -0.0706
195 | AGCGCTGC | -0.158
196 | CCCGTAGC | 0.154
197 | CTAAGCTC | -0.2
198 | CATTGGCG | -0.239
199 | CATCGTAA | 0.381
200 | CCCGTCCG | -0.309

Row | Sequence | PBM E-score
201 | ACGAAACG | 0.411
202 | CTAGGGAC | -0.323
203 | ATCGTGTA | 0.25
204 | GTATAAAC | 0.403
205 | AATGCAGC | -0.147
206 | ACGAGTAT | 0.382
207 | GCGAGGTA | 0.285
208 | AAACGGTA | 0.287
209 | CGGTACAA | 0.214
210 | GCACGGGA | 0.0895
211 | AGTTGAAC | 0.0747
212 | GGCGATAC | 0.0112
213 | CCTAAACC | -0.00691
214 | TTCGAGAA | 0.149
215 | ACTGGAAA | -0.0956
216 | CGTAAACG | 0.444
217 | AACGCGTT | 0.212
218 | AGGTCTGC | -0.195
219 | CGTTGTGC | 0.116
